Measurements published in the supplement of paper PMC11732987, “Enantioselective OTUD7B fragment discovery through chemoproteomics screening and high-throughput optimisation” (Communications Chemistry, 2025).

Columns and labels:
Assay in all cases: log2 ratio of Biotin-Ahx-Ub-VS probe labelling (fragment/DMSO); higher = less target engagement (more negative = stronger competition), active = hit call of the paper (q ≤ 0.05, log2 ratio ≤ -1)
Conditions in all cases: compound concentration: 200 uM; treatment time: 3 h
USP19 = molecular target: T1, USP19 (UniProt O94966)
T1 sequence (whole entry): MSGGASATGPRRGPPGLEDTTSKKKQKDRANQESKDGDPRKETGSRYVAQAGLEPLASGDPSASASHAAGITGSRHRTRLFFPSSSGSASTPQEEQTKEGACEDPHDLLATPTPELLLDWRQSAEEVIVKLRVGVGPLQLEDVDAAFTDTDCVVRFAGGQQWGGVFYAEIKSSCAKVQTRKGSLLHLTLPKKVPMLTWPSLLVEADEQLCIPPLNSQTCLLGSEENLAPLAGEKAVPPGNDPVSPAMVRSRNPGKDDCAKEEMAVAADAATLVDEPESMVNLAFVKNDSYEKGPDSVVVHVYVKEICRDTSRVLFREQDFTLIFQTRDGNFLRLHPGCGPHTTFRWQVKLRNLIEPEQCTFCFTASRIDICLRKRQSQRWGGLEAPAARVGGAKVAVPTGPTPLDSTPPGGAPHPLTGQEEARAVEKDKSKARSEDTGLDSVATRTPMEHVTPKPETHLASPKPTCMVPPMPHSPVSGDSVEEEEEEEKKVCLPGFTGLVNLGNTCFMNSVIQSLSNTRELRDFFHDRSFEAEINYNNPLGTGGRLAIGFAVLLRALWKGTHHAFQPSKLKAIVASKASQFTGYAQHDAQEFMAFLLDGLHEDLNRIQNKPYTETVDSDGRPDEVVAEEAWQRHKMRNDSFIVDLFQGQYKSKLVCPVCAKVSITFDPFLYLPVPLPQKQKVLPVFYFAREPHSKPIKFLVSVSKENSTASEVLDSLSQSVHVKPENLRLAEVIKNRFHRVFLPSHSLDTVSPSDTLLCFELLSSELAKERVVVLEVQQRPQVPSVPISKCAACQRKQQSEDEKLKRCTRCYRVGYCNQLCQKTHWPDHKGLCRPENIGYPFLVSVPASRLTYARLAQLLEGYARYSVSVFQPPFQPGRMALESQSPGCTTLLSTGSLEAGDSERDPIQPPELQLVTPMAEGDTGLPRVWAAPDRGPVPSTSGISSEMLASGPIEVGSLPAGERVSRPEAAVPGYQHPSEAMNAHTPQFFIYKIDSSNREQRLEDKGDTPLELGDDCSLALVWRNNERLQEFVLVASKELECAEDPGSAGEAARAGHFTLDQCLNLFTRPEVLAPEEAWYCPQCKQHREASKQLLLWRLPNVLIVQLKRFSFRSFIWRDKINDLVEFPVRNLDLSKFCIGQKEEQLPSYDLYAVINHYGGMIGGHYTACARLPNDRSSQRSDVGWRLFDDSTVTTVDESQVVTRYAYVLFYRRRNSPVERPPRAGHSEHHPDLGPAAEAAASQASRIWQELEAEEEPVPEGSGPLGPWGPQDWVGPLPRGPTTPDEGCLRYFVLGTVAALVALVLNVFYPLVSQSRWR
Summary of the method: (§1)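 Triplicate samples of HEK293T lysate, 495 µg each, received fragment at 200 µM or vehicle for 3 h, followed by Biotin-Ahx-Ub-VS (0.5 µM final) for 1 h. After NeutrAvidin enrichment of labelled DUBs and LysC/trypsin digestion, peptides were run by diaPASEF LC-MS/MS. The values are average log2 fragment/vehicle ratios from global-median-normalised Spectronaut label-free quantities, tested by unpaired t-test on proteins having ≥2 unique peptides.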

USP22 = molecular target: T2, USP22 (UniProt Q9UPT9)
T2 sequence (whole entry): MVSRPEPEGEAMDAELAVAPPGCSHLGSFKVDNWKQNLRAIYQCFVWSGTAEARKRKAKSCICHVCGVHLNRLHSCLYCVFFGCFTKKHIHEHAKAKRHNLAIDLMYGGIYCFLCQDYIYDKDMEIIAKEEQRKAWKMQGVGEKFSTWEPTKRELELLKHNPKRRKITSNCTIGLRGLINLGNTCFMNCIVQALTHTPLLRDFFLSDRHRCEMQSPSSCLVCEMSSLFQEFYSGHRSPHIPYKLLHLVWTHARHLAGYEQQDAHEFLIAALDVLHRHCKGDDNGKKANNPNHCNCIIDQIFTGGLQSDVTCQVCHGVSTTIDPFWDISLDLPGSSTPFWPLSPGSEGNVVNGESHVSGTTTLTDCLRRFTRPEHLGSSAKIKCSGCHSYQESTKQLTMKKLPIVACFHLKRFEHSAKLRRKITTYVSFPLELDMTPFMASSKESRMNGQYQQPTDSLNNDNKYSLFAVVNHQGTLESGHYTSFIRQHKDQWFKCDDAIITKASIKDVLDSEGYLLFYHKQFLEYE
Summary of the method: as §1

USP24 = USP24 (UniProt Q9UPU5)
Summary of the method: as §1

USP25 = molecular target: T3, USP25 (UniProt Q9UHP3)
T3 sequence (whole entry): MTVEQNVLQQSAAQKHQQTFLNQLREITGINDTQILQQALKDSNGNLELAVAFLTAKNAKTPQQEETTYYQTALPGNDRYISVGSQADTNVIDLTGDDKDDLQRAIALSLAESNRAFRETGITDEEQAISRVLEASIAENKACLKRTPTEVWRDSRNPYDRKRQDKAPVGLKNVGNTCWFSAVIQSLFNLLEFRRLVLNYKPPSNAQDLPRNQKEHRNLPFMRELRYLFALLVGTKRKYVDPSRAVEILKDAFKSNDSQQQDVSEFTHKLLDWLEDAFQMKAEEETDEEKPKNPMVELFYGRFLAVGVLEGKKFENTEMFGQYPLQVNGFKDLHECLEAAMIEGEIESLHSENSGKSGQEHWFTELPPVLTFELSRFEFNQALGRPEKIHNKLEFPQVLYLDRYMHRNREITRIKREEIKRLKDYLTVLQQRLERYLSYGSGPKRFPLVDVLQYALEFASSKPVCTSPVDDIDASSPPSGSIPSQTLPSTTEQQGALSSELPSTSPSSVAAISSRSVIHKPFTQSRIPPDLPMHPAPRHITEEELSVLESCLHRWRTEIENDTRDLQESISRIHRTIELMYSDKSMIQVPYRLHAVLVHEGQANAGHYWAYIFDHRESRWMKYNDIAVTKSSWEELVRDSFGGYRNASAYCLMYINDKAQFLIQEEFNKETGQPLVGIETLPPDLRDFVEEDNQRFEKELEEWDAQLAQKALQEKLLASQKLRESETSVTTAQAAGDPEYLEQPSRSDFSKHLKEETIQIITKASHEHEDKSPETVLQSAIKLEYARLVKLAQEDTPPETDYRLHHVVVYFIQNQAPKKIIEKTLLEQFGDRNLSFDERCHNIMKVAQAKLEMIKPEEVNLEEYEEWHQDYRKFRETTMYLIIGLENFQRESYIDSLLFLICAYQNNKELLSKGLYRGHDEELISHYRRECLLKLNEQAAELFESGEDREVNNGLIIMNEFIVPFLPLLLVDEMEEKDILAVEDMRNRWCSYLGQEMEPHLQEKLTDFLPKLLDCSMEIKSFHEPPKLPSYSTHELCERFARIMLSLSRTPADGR
Summary of the method: as §1

USP28 = molecular target: T4, USP28 (UniProt Q96RU2)
T4 sequence (whole entry): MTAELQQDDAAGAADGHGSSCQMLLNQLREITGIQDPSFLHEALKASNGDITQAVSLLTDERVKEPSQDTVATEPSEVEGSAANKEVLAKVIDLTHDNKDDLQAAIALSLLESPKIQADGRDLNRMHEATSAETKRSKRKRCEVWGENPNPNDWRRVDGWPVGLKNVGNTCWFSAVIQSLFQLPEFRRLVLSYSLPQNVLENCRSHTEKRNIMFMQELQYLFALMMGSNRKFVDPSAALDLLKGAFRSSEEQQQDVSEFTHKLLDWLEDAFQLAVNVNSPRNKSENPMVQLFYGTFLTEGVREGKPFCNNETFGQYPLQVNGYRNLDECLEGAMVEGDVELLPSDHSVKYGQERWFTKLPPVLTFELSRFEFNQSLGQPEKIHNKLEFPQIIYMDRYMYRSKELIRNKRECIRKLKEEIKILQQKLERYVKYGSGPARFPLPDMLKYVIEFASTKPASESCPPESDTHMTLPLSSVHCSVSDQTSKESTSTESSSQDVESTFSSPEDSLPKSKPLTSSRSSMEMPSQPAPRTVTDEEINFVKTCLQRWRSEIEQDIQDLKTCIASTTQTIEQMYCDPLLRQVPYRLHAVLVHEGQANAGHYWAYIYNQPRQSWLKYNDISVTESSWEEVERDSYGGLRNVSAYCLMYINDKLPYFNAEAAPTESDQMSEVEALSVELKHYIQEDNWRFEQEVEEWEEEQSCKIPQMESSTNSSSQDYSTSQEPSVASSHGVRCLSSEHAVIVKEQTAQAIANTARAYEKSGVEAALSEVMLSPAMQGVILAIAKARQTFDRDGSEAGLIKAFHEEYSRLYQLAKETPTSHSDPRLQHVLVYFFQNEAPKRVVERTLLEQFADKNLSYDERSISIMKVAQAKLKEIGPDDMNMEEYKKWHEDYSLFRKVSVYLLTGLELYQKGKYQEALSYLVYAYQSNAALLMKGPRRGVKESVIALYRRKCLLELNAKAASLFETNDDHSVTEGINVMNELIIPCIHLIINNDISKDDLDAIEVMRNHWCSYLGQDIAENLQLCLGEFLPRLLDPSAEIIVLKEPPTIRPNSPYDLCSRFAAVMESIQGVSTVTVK
Summary of the method: as §1

Measured: log2 ratio of Biotin-Ahx-Ub-VS probe labelling

Sequence of USP24 (Q9UPU5 whole entry): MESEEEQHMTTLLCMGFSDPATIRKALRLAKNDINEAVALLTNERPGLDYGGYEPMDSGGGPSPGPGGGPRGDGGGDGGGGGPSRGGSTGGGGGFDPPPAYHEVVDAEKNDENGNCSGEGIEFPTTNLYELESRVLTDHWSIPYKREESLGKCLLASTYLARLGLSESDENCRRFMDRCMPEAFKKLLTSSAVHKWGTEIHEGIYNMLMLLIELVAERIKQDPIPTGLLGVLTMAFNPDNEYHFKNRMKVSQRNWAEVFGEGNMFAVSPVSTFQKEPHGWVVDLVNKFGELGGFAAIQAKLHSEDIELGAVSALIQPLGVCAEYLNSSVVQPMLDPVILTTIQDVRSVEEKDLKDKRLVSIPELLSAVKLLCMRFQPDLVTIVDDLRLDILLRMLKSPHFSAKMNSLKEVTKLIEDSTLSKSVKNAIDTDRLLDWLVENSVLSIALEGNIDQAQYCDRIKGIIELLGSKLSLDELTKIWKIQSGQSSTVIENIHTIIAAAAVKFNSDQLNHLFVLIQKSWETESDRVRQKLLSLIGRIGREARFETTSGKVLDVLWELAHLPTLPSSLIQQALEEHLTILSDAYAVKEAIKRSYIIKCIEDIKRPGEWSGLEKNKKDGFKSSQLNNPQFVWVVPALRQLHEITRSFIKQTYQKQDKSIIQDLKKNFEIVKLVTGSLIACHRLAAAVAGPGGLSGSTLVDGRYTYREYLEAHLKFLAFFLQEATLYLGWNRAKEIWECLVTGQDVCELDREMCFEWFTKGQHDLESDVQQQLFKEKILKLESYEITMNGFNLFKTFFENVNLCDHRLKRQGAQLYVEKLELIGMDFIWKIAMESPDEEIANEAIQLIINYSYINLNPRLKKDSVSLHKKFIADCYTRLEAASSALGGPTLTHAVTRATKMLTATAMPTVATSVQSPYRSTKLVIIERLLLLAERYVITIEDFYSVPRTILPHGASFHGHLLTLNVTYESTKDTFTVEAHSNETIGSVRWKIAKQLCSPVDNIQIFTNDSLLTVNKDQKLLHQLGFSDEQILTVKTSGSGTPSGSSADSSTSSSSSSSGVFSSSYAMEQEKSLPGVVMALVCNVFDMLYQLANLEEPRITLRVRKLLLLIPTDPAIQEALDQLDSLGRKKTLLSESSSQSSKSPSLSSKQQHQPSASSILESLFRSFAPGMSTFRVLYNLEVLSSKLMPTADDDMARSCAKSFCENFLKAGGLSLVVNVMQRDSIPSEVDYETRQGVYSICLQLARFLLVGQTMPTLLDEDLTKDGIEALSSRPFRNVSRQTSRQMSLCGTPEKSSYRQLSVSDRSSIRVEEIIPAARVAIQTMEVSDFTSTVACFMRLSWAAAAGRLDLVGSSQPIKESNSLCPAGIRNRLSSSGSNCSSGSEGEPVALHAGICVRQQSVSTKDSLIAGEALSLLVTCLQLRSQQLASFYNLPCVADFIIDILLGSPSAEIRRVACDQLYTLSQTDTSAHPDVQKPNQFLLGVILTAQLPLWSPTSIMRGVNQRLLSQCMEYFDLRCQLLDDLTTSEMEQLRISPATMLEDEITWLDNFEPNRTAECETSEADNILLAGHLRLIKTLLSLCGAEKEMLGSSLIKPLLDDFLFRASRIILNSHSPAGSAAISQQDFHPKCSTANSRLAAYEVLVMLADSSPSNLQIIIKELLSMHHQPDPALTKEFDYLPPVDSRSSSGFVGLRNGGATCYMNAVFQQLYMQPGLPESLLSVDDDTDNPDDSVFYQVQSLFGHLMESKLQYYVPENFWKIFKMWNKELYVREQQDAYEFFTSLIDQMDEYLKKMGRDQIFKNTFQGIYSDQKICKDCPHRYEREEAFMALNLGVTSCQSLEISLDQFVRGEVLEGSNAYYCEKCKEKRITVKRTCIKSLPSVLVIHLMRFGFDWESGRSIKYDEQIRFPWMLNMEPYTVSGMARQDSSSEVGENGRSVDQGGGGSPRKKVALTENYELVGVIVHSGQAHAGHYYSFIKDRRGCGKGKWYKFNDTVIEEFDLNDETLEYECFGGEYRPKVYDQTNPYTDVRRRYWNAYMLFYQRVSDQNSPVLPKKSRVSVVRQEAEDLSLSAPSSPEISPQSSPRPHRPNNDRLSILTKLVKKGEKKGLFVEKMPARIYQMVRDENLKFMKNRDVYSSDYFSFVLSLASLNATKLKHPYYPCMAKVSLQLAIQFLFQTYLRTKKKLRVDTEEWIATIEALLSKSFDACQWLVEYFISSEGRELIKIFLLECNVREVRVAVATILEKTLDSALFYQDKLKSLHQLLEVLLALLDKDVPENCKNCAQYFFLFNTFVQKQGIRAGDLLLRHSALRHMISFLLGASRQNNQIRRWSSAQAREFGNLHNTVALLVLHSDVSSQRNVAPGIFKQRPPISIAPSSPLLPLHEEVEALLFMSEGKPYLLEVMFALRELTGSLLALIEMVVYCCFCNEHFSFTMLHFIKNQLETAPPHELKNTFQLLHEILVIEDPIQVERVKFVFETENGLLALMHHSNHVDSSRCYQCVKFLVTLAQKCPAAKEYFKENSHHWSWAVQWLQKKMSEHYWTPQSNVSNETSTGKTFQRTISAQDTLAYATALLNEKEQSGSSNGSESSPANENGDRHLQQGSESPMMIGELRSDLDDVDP

Cl.Cn1ncc2c1CC(NC(=O)CCl)CC2 (stereo not given)
inactive: USP19 0.0381 | USP22 0.0984 | USP24 0.0406 | USP25 -0.321 | USP28 -0.758
